Reference: PubChem BioAssay AID1159580 (chemical genetic matrix, 2015)
In all, about 5,500 compounds went through this assay and about 2,000 (36%) were called active. Roughly 18% stayed inconclusive and do not appear here. Rule as the data show it: active = normalized growth mostly below about 0.91 (no sharp cut-off); inconclusive = no clear call, values can overlap the other calls; inactive = mostly above about 0.92. The list shows a part of the results.

Test: chemical genetic growth profiling, strain panel (AID 1159580);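 also: tested at 20 µM; growth read once vehicle control cultures reached saturation at 30 °C; 1 = growth at the plate median or of vehicle wells; lower values mean less growth of the strain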
Details: S. cerevisiae deletion strains, growth OD
[1] = locus YAL013W, strain DEP1, stronger effect = lower value
[2] = locus YJR075W, strain HOC1, stronger effect = lower value
[3] = locus YMR307W, strain GAS1, stronger effect = lower value
[4] = locus YNL153C, strain GIM3, stronger effect = lower value
[5] = locus YNL322C, strain KRE1, stronger effect = lower value
[6] = locus YAL040C, strain CLN3, stronger effect = lower value
[7] = locus YCL061C, strain MRC1 (second series), stronger effect = lower value
[8] = locus YDR150W, strain NUM1, stronger effect = lower value
[9] = locus YDR363W, strain ESC2, stronger effect = lower value
[10] = locus YER002W, strain NOP16, stronger effect = lower value
[11] = locus YGR078C, strain PAC10, stronger effect = lower value
[12] = locus YNL175C, strain NOP13, stronger effect = lower value
[13] = locus YNL197C, strain WHI3, stronger effect = lower value
[14] = locus YNL224C, strain SQS1, stronger effect = lower value
[15] = locus YOR083W, strain WHI5 (second series), stronger effect = lower value

Measured: normalized growth

CCC1C2CC3C4N(C)c5ccccc5C45CC(C2C5OC(C)=O)N3C1OC(C)=O (configuration not stated)
inactive: [1] 1.01 | locus YBR021W, strain FUR4, stronger effect = lower value 1.01 | locus YBR229C, strain ROT2, stronger effect = lower value 1 | locus YCL029C, strain bik1, stronger effect = lower value 1.02 | locus YDL035C, strain GPR1, stronger effect = lower value 1.02 | locus YDL074C, strain BRE1, stronger effect = lower value 1.04 | locus YDL101C, strain DUN1, stronger effect = lower value 1.01 | locus YDL134C, strain PPH21, stronger effect = lower value 1.02 | locus YDL185W, strain tfp1, stronger effect = lower value 1.02 | locus YDL192W, strain arf1, stronger effect = lower value 1.01 | locus YDR101C, strain arx1, stronger effect = lower value 1.01 | locus YDR162C, strain NBP2, stronger effect = lower value 1.01 | locus YDR318W, strain mcm21, stronger effect = lower value 1.01 | locus YDR388W, stronger effect = lower value 1.03 | locus YDR502C, strain sam2, stronger effect = lower value 1.02 | locus YEL061C, strain CIN8, stronger effect = lower value 1.01 | locus YER110C, stronger effect = lower value 1.03 | locus YER155C, strain BEM2, stronger effect = lower value 1 | locus YER167W, strain BCK2, stronger effect = lower value 1.02 | locus YGL078C, strain dbp3, stronger effect = lower value 1 | locus YGL086W, strain mad1, stronger effect = lower value 0.997 | locus YGL248W, strain PDE1, stronger effect = lower value 1.01 | locus YGR135W, strain pre9, stronger effect = lower value 1.01 | locus YGR252W, strain gcn5, stronger effect = lower value 1.02 | locus YHR030C, strain SLT2, stronger effect = lower value 1.02 | locus YHR079C, strain IRE1 (second series), stronger effect = lower value 1 | locus YHR094C, strain hxt1, stronger effect = lower value 1.01 | locus YHR129C, strain ARP1, stronger effect = lower value 1.02 | locus YHR200W, strain rpn10, stronger effect = lower value 1.02 | locus YIL066C, strain RNR3, stronger effect = lower value 1.02 | locus YIL073C, strain SPO22, stronger effect = lower value 1.08 | locus YIL125W, strain kgd1, stronger effect = lower value 1.03 | locus YIR030C, strain dcg1, stronger effect = lower value 1.01 | locus YJL095W, strain BCK1, stronger effect = lower value 1.01 | locus YJL134W, strain LCB3, stronger effect = lower value 1.02 | locus YJL168C, strain set2, stronger effect = lower value 1.02 | locus YJL187C, strain SWE1 (second series), stronger effect = lower value 1.01 | locus YJR043C, strain POL32, stronger effect = lower value 1.01 | [2] 1.04 | locus YKL009W, strain mrt4, stronger effect = lower value 1.02 | locus YKL068W, stronger effect = lower value 1 | locus YKL085W, strain MDH1 (second series), stronger effect = lower value 0.995 | locus YKL085W, strain MDH1, stronger effect = lower value 0.995 | locus YKR001C, strain vps1, stronger effect = lower value 1.03 | locus YLR039C, strain RIC1, stronger effect = lower value 1.07 | locus YLR058C, strain SHM2, stronger effect = lower value 1.01 | locus YLR102C, strain apc9, stronger effect = lower value 1.03 | locus YLR262C, strain YPT6, stronger effect = lower value 1.09 | locus YLR268W, strain sec22, stronger effect = lower value 1.02 | locus YLR330W, strain CHS5, stronger effect = lower value 1.02 | locus YLR342W, strain FKS1 (second series), stronger effect = lower value 1.03 | locus YLR371W, strain rom2, stronger effect = lower value 1.01 | locus YLR418C, strain cdc73, stronger effect = lower value 1.04 | locus YML016C, strain PPZ1, stronger effect = lower value 1.01 | locus YML032C, strain rad52, stronger effect = lower value 1.02 | locus YML124C, strain tub3, stronger effect = lower value 1.01 | locus YMR078C, strain ctf18, stronger effect = lower value 0.999 | locus YMR223W, strain ubp8, stronger effect = lower value 1.01 | locus YMR263W, strain SAP30, stronger effect = lower value 1.01 | [3] 0.992 | locus YNL067W, strain RPL9B, stronger effect = lower value 1.02 | locus YNL128W, strain TEP1, stronger effect = lower value 1.01 | [4] 1 | locus YNL233W, strain BNI4, stronger effect = lower value 1.02 | locus YNL250W, strain rad50, stronger effect = lower value 1.01 | locus YNL271C, strain bni1, stronger effect = lower value 1.01 | locus YNL298W, strain CLA4, stronger effect = lower value 1.02 | locus YNL307C, strain MCK1, stronger effect = lower value 1.02 | [5] 1.01 | locus YNR052C, strain pop2, stronger effect = lower value 1.02 | locus YOL006C, strain TOP1, stronger effect = lower value 1.14 | locus YOL012C, strain htz1 0.814 | locus YOL147C, strain pex11, stronger effect = lower value 1.02 | locus YOR061W, strain CKA2, stronger effect = lower value 1.01 | locus YOR069W, strain VPS5, stronger effect = lower value 1.01 | locus YOR136W, strain idh2, stronger effect = lower value 1.02 | locus YOR144C, strain elg1, stronger effect = lower value 1.01 | locus YOR184W, strain ser1, stronger effect = lower value 1.01 | locus YOR316C, strain cot1, stronger effect = lower value 1.02 | locus YPL055C, strain LGE1, stronger effect = lower value 1.04 | locus YPR119W, strain clb2, stronger effect = lower value 1 | locus YPR141C, strain kar3, stronger effect = lower value 1.01 | locus YPR163C, strain tif3, stronger effect = lower value 1.02 | locus YPR167C, strain met16, stronger effect = lower value 1.01 | strain wtn01, stronger effect = lower value 1.04

CO[C@H]1CC=C2CCN3CCC4=C(CC(=O)OC4)[C@]23C1
inactive: [6] 0.99 | [7] 1 | [8] 1.01 | [9] 1.07 | [10] 1.01 | [11] 1.01 | [2] 1.01 | [3] 0.999 | [4] 0.981 | [12] 1.01 | [13] 1.03 | [14] 0.997 | [5] 0.998 | [15] 1.06

Nc1ccn([C@H]2CC[C@@H](CO)O2)c(=O)n1
inactive: [1] 1.01 | [6] 1.01 | [7] 0.988 | [8] 0.994 | [9] 1.01 | [10] 0.987 | [11] 0.989 | [3] 0.993 | [4] 1.04 | [12] 1 | [13] 1 | [14] 0.997 | [15] 1.01
